Results filed as inconclusive are left out. Entries that show only a call come without a potency. Calls of active or inactive are those of the source. Calls follow the shape of the dose curve; as a rule, active = well fitted inhibition curve with a large enough effect; inconclusive = small, poorly fitted or top-dose-only effect; inactive = flat fitted curve, though single readings scatter.
Potency is read from the fitted curve at half-maximal effect.

The test deals with DFO2036. The test is described as follows: qHTS profiling for inhibitors of Plasmodium falciparum proliferation (AID 504749). Also: nearly all actives have a fitted effect of over 60% in size. The settings on record: P. falciparum in erythrocytes, SYBR Green DNA, 72 h; series mostly up to 12.8 µM. An excerpt: NIH National Institute of Allergy and Infectious Diseases [NIAID] NIH Chemical Genomics Center [NCGC] MLPCN Grant: None Assay Provider: Xinzhuan Su, NIAID NCGC Assay Overview: Plasmodium falciparum is a virulent malarial parasite that kills 1-2 million people worldwide each year. Transmitted by mosquitoes, the sporozoite form of the parasite enters the blood stream to infect hepatocytes, where they become merozoites that infect red blood cells (erythrocytes). Within erythrocytes, merozoites begin a […] cycle of growth and division, after which the parasite is released to infect new red blood cells. Gametocytes, which form within erythrocytes as well, circulate in the bloodstream and are ingested by the mosquito, thereby completing the life cycle. To profile malarial isolates for differential chemical responses and to identify inhibitors of malarial growth, an assay that measures P. falciparum growth and replication within erythrocytes was employed. This assay uses a DNA binding fluorescent dye (SYBR Green) to detect parasite DNA following cell lysis. Because mature erythrocytes lack DNA, only Plasmodium-derived DNA is detected.
NCGC Assay Protocol Summary: The SYBR Green viability assay was adapted from a method described previously (Plouffe et al., 2008). For screening 3 ul culture medium was dispensed into 1536 well black clear bottom plates (Aurora Biotechnologies) using a Multidrop Combi (Thermo Fisher Scientific Inc.), 23 nL compounds in DMSO were added by a pin tool (Kalypsys), and 5 ul of erythrocytes infected with P. falciparum (0.3% parasitemia, 2.5% hematocrit final concentration) were added. The plates were incubated at 37 C in a humidified incubator in 5% CO2 for 72 h, and 2 ul lysis buffer (20 mM Tris HCl, 10 mM EDTA, 0.16% saponin, 1.6% triton X, 10X SYBR Green I supplied as 10,000X […] by Invitrogen) was added to each well. The plates were mixed for 25 sec with gentle shaking and incubated overnight at room temperature in the dark. The following morning, fluorescence intensity at 485(14) nm excitation and 535(25) nm emission wavelengths was measured on an EnVision (Perkin Elmer) plate reader. Plate reads were normalized relative to the control inhibitor (0.29 uM artemisinin) and vehicle (DMSO) wells present on each plate and then corrected by an algorithm using vehicle-only control plates at the beginning and end of the compound plate stack.
(In general: Quantitative high-throughput screening tests each substance at several concentrations.)
For the compound `CC[C@@]12CCCN3CCc4c(n(c5ccccc45)C(=O)C1)[C@H]32`, the Potency entry is “inactive”.

On to `Cc1cc(/C=C\c2ccc3cc(N(C)C)ccc3[n+]2C)c(C)n1-c1ccccc1`, for which the Potency was 1780 nM (active).

With `COc1cc(/C=C/C(=O)/C=C(O)/C=C/c2ccc(O)c(OC)c2)ccc1O`, the Potency entry was “inactive”.

As for `NC(=O)c1cc[n+](CC2=C(C(=O)O)N3C(=O)[C@@H](NC(=O)[C@H](c4ccccc4)S(=O)(=O)[O-])[C@@H]3SC2)cc1`, the Potency is 1780 nM (active).

In the case of `Cn1c(=O)c2c(ncn2C[C@@H](O)CO)n(C)c1=O`, the Potency entry was “inactive”.

Turning to `C[C@H](NCCc1ccc(O)cc1)[C@@H](O)c1ccc(O)cc1`, the Potency result was “inactive”.

Take `CC(C)N1CCN(c2ccc(OC[C@@H]3CO[C@@](Cn4cncn4)(c4ccc(Cl)cc4Cl)O3)cc2)CC1`: the Potency entry is “inactive”.

With `COCCc1ccc(OC[C@H](O)CNC(C)C)cc1`, the Potency entry was “inactive”.

For `CN(C)CC/C=C1\c2ccccc2CSc2ccccc21`, the Potency entry is “inactive”.

For the compound `CC(C)(C)NC[C@H](O)c1cc(O)cc(O)c1`, the Potency entry was “inactive”.

Regarding `CN(N=O)C(=O)N[C@H]1[C@@H](O)[C@H](O)[C@H](CO)O[C@@H]1O`, the Potency entry is “inactive”.

On to `CC(C)(O/N=C(\C(=O)N[C@@H]1C(=O)N2C(C(=O)[O-])=C(C[n+]3ccccc3)CS[C@@H]12)c1csc(N)n1)C(=O)O`, for which the Potency result is “inactive”.

Take `NC(N)=NC[C@@H]1COC2(CCCCC2)O1`: the Potency entry was “inactive”.

As to `CC1(C)O[C@@H]2C[C@H]3[C@H]4C[C@H](F)C5=CC(=O)C=C[C@@]5(C)[C@@H]4[C@H](O)C[C@]3(C)[C@]2(C(=O)CO)O1`, the Potency result was “inactive”.

As to `COc1c(O)cc2c(c1O)[C@@H]1O[C@@H](CO)[C@@H](O)[C@@H](O)[C@@H]1OC2=O`, the Potency entry is “inactive”.

For `CC(=O)OCC1=C(C(=O)O)N2C(=O)[C@@H](NC(=O)CSc3ccncc3)[C@@H]2SC1`, the Potency result was “inactive”.

Take `CCCN[C@@H](C)C(=O)Nc1ccccc1C`: the Potency result is “inactive”.

Turning to `O=C(Cc1cccs1)NC1C(=O)N2C(C(=O)[O-])=C(C[n+]3ccccc3)CSC12` (stereo not given), the Potency result is “inactive”.

Consider `CC1(C)Oc2ccc(C#N)cc2[C@H](N2CCCC2=O)[C@H]1O`, for which the Potency result was “inactive”.

Take `NS(=O)(=O)c1cc([C@@]2(O)NC(=O)c3ccccc32)ccc1Cl`: the Potency entry is “inactive”.

Regarding `CC[C@]1(C)CC(=O)NC1=O`, the Potency result is “inactive”.

Turning to `CC(=O)Nc1c(I)c(C(=O)N[C@H]2[C@@H](O)[C@H](O)[C@H](CO)O[C@@H]2O)c(I)c(N(C)C(C)=O)c1I`, the Potency result was “inactive”.

As to `O=c1[nH]c(=O)n([C@@H]2C[C@H](O)[C@H](CO)O2)cc1I`, the Potency entry is “inactive”.

Turning to `O=C(c1ccccc1)c1ccc2n1CC[C@H]2C(=O)O`, the Potency result was “inactive”.

As for `CC(C)NC[C@H](O)c1cc(O)cc(O)c1`, the Potency result was “inactive”.

Consider `C[C@@H]1CCC[C@H](C)N1NC(=O)c1ccc(Cl)c(S(N)(=O)=O)c1`, for which the Potency result was “inactive”.

`CO/N=C(\C(=O)N[C@@H]1C(=O)N2C(C(=O)O)=C(COC(C)=O)CS[C@@H]12)c1csc(N)n1`: the Potency entry is “inactive”.

For the compound `CN[C@@H]1[C@H](O[C@@H]2O[C@H](CO)[C@@H](N)[C@H](O)[C@@H]2O)O[C@H]2C[C@@H](N)[C@@H](O[C@H]3[C@@H](O)[C@H](O)[C@H](N)C[C@@H]3N)O[C@H]2[C@H]1O`, the Potency result was “inactive”.

As to `CCCN[C@@H](C)C(=O)Nc1c(C)csc1C(=O)OC`, the Potency entry was “inactive”.

On to `O=c1[nH]cnc2c1ncn2C1OC(CO)C(O)C1O` (stereo not given), for which the Potency entry is “inactive”.

For `N[C@@H](CO)C(=O)NNCc1ccc(O)c(O)c1O`, the Potency entry was “inactive”.

On to `C[N+]1(C)CCC[C@@H](OC(=O)C(O)(c2ccccc2)c2ccccc2)C1`, for which the Potency result is “inactive”.

For the compound `C[N+](C)(C)CC(O)CC(=O)O` (stereo not given), the Potency entry was “inactive”.

In the case of `CCN1C(=O)N[C@@H](c2ccccc2)C1=O`, the Potency entry was “inactive”.

As for `CO/N=C(/C(=O)NC1C(=O)N2C(C(=O)O)=C(CSc3nc(=O)c(O)nn3C)CSC12)c1csc(N)n1` (stereo not given), the Potency result was “inactive”.

On to `CN1[C@@H]2CC[C@H]1CC(OC(=O)[C@@H](O)c1ccccc1)C2` (stereo not given in full), for which the Potency result is “inactive”.

Take `CO[C@]1(NC(=O)CSCC#N)C(=O)N2C(C(=O)O)=C(CSc3nnnn3C)CS[C@H]21`: the Potency result was “inactive”.

`CCC[C@H]1C(=O)N2C(N(C)C)=Nc3ccc(C)cc3N2C1=O`: the Potency entry is “inactive”.

As to `COc1ccc(C[C@@H]2c3cc(OC)c(OC)cc3CC[N@+]2(C)CCC(=O)OCCCCCOC(=O)CC[N@@+]2(C)CCc3cc(OC)c(OC)cc3[C@H]2Cc2ccc(OC)c(OC)c2)cc1OC`, the Potency result was “inactive”.

With `C/C=C\C(=O)N(CC)c1ccccc1C`, the Potency entry was “inactive”.

The values are drawn from PubChem BioAssay (NCATS).
